Sequences and labels used below:
B1: chr5:136977529:136977630:-|3pUTR|ENSG00000152377|msi1|FALSE|unique (ssRNA)
RNA: GGGAGUUCUACAGUCCGACGAUCACAAGCCAUCUCUUUCAUUUCUGCUUGAAGCCCCUUGGCUGCAGCAAUCCUGUCUGCCAUAGGUUUCUUCCUUCCUUACCUACUCAAGGGCUUUUUCUAAGGCAUGCACACAUAUCUCCUCAACAGAGGAUUGAGCAUCA
B2: chr12:100625254:100625355:+|3pUTR|ENSG00000139354|unk|total|mutant (ssRNA)
RNA: GGGAGUUCUACAGUCCGACGAUCAUAUGUAUUAAAUAUGGAGUUCAUAUACCUGCUAAUAUCAACGGUGGUGCUCUUACUAUCCGUUAAUUGCAUUUUGGUUAAAAAAAAAAAAGCAACAGUUUGGCACUUGUCCUACAAAAGCAACAGAGGAUUGAGCAUCA
B3: chr3:48857559:48857660:-|3pUTR|ENSG00000178537|unk|total|mutant (ssRNA)
RNA: GGGAGUUCUACAGUCCGACGAUCGGCUGAAGGCUGCUCAAGUUCACUUCUGGAUGCUGGAAGCUGUCGUUGAGGAGAAGGAGCCGUAAGCAGAACUAAGCAGUCUUGGAGGGCAAGGGGAGGGGAAUGGUGAGAUCCGAGCCCCAACAGAGGAUUGAGCAUCA
B4: chr2:20282997:20283108:-|CDS|ENSG00000055917|unk|total|mutant (ssRNA)
RNA: GGGAGUUCUACAGUCCGACGAUCACUAAUCUGCAAUCUAAUUCAUUUUAUGGAAGCAGUUCUUUGACUAACCGCUCCCAGAGCCGUUCUUUAUUUUCUCAUGGACCUGGUCAACCUGGAAGUACAUCUCUUGGCUUUGGAAGUCAACAGAGGAUUGAGCAUCA
B5: chr17:10306458:10306629:-|CDS|ENSG00000006788|control|control|control (ssRNA)
RNA: GGGAGUUCUACAGUCCGACGAUCCCACCUGGAGCGGAUGAAGAAGAACCUGGAGCAGACGGUGAAGGACCUGCAGCACCGUCUAGAUGAGGCUGAACAACUGGCGCUGAAGGGCGGGAAGAAGCAGAUCCAGAAACUGGAGAACAACAGAGGAUUGAGCAUCA
B6: ENSG00000136451:be:win_3801|3pUTR|ENSG00000136451|bound_else_gene|NA|bound_elsewhere_windowed (ssRNA)
RNA: GGGAGUUCUACAGUCCGACGAUCACCCCUAAGCUAGAAUGUGGUUGUCAGAACCCUGAAAGUAUUAGUUCUAAAAAAAAAAAGAUAUAUACUAGAAGUAAUUGUUUUAUCAAUUCAUUGUAUAAUAAACAGGAGUGAGACUUCCAACAGAGGAUUGAGCAUCA
B7: chr7:152122106:152122213:+|3pUTR|ENSG00000178234|unk|FALSE|unique (ssRNA)
RNA: GGGAGUUCUACAGUCCGACGAUCAGUGGUUUUUAUCUGAUCAGGAACUUGUCAUGAUUUCCUUUCUUAGACUUCAUAGGAGAUAGUGCUUUAAAAAAAAAAAAAACUUCUAUUAUUUGUUUAGUAUGUUGUAAGUAGAUCAUUCAACAGAGGAUUGAGCAUCA
B8: chr3:45823315:45826332:-|three_prime_utr|ENSG00000163818|control|control|control (ssRNA)
RNA: GGGAGUUCUACAGUCCGACGAUCUCAGGCAUGUAUUUUGAAAAGCAUUUUGUCAUAUCCCCUCUCCUUAUUUUUCUAAUAUUUAGACUUUGAAUAUUUAGAACUAGAGUUCCUAUUUUCAGCUAGUUGAAAACAGAGAAAACCCAACAGAGGAUUGAGCAUCA
B9: chr17:57972098:57972209:-|3pUTR|ENSG00000136451|unk|total|mutant (ssRNA)
RNA: GGGAGUUCUACAGUCCGACGAUCCCCGAAUGUGGUUGUCAGAACCCUGAAAGUAUCCGUUCUAAAAAAAAAAAGAUAUAUACCCGAAGUAAUUGUUUUAUCAAUUCAUUGUAUAAUAAACAGGAGUGAGACUUCAUUGUAUGACAACAGAGGAUUGAGCAUCA
B10: ENSG00000186472:stop:overlap|stop_codon|ENSG00000186472|stop_codon|NA|stop_codon (ssRNA)
RNA: GGGAGUUCUACAGUCCGACGAUCUUUCUUGUAAAUGGAAAUUUUAUCAUGUGUAUAGAUUCUGUAGCAUGCUUUUCUUUAUUUAGUUUUACUUUAUUCCUUUAUUGUUCUGUUUCUUGAUUGUUUGCUUGAUUUGUUUGGUGUCAACAGAGGAUUGAGCAUCA
B11: chr7:152122106:152122213:+|3pUTR|ENSG00000178234|unk|total|mutant (ssRNA)
RNA: B7 RNA with U67C, A68C, U76C, A77C, U83C, A84C, U121C, A122C, U135C, A136C
B12: chr18:2804133:2804242:+|3pUTR|ENSG00000101596|unk|FALSE|unique (ssRNA)
RNA: GGGAGUUCUACAGUCCGACGAUCGGUUAAAGAGAAAUGACUUUUUAGGAACUAGACUUGAACGUAUAAUUAAUAUGUGGAACUAGUUUGCUUUUAUAAUUCAUUGUAUCAAGAAGGAGUCAUGUUUUAAAUCCAAGGCAUUGACAACAGAGGAUUGAGCAUCA
B13: chr1:67413009:67413110:-|3pUTR|ENSG00000142864|unk|total|mutant (ssRNA)
RNA: GGGAGUUCUACAGUCCGACGAUCCUGAAUUUUAUCUGUUUUAAAAAUGAACUUCUCCCGCUACACAGAAGUAACAAAUAUGGCCGUCAGUUUUGUAUUCCGAAAUGUAUUGGCCGCAGGGAUGUUUUCAUAAUUUUCAGAGAUCAACAGAGGAUUGAGCAUCA
B14: chr17:57972098:57972209:-|3pUTR|ENSG00000136451|unk|FALSE|bound_elsewhere (ssRNA)
RNA: B9 RNA with C25U, C26A, C56U, C57A, C83U, C84A
B15: ENSG00000136451:be:win_3751|3pUTR|ENSG00000136451|bound_else_gene|NA|bound_elsewhere_windowed (ssRNA)
RNA: GGGAGUUCUACAGUCCGACGAUCCUCCACAGUGGUCCAAGGAGCAGUCCUCAGUGGGGGCAGGUGUGGGCCCUACCCCUAAGCUAGAAUGUGGUUGUCAGAACCCUGAAAGUAUUAGUUCUAAAAAAAAAAAGAUAUAUACUACAACAGAGGAUUGAGCAUCA
B16: chr1:67413009:67413110:-|3pUTR|ENSG00000142864|unk|FALSE|unique (ssRNA)
RNA: B13 RNA with C83U, C84A, C99U, C100A, C113U, C114A
B17: chr8:72021249:72022905:-|three_prime_utr|ENSG00000104321|control|control|control (ssRNA)
RNA: GGGAGUUCUACAGUCCGACGAUCGCAGAUAUGUUCAAAUUGGACUGGACUUUGAUGAGAUAUAAUCUCAUUAUUUGAAUGGGUAGAAAAUGAAUUUGCUAGAACACACAUUUUUAAUGAAAAGAAGUAAUAAAUGUAACUAUUCAACAGAGGAUUGAGCAUCA
B18: chr2:112659350:112659462:+|CDS|ENSG00000144136|unk|FALSE|unique (ssRNA)
RNA: GGGAGUUCUACAGUCCGACGAUCCUUGCCAAGGUGGGAGAUUGCAUGGGAGACUCCGGUGACAAACCCUUAAGGCGCAAUAAUAGCUAUACUUCCUAUACCAUGGCAAUAUGUGGCAUGCCUCUGGAUUCAUUCCGUGCCAAACAACAGAGGAUUGAGCAUCA
B19: chr12:49763637:49763739:+|3pUTR|ENSG00000139644|msi1_unk|total|mutant (ssRNA)
RNA: GGGAGUUCUACAGUCCGACGAUCAUGUGUAUCAAGGUACAGCAUCGCCGGGUUCCCCUAAACUUGCCCUGUUUUUGUUUUUUCCGUUUGUUAUCCCCUUACUGAGCGGCCUCUACCCGGUGGCUGUGAUUAAAUGUCCCAAGCCAACAGAGGAUUGAGCAUCA
B20: chr20:17613772:17613873:-|3pUTR|ENSG00000125844|unk|total|mutant (ssRNA)
RNA: GGGAGUUCUACAGUCCGACGAUCAGCCCCGUGGGUGUGUGGGAGGCCGGGCGCUCUGGGGUCUGUCUGUCAGUGCAAUCGUUCCGUGUUUUUUCAGUGGGGCGGGGCGGGAAGCGGGUGGGACCGGGCAGCCAGUUCUCAAAGCAACAGAGGAUUGAGCAUCA
B21: chr4:48851844:48851957:+|CDS|ENSG00000109180|unk|FALSE|unique (ssRNA)
RNA: GGGAGUUCUACAGUCCGACGAUCAUAUGACUCAAGUGUGAGUGGUCAAUCAUCUUUUGUGACAUCCCCAGCAGCAGACAACAUAGAAAUGCUUCCUCAUUAUGAGCCAAUUCCAUUCAGUUCUUCUAUGAAUGAAUCUGCUCCCAACAGAGGAUUGAGCAUCA
B22: ENSG00000107863:be:win_2201|CDS|ENSG00000107863|bound_else_gene|NA|bound_elsewhere_windowed (ssRNA)
RNA: GGGAGUUCUACAGUCCGACGAUCCUGUCAUCCUAAGGGAAAAACCUCCAUCUGGACGCCAGACACCGCAGCCUUUAAGGCAUCAGUCUUACAUCUUGGCAGUAAAUGACCAGGAGACCGGGUCAGACACUACCUGCUGGCUGCCAACAGAGGAUUGAGCAUCA

Residue numbers refer to the chain shown, from its start. Whole data set: some 5,800 sequences, median “enrichment r” near 0.54, cut for the highest 2% near 16. The full list was thinned out, with the highest values kept by preference.

In the assay the target is MSI1 full-length (mouse, UniProt Q61474 1-362). Put plainly: nsRBNS (natural sequence RNA bind-n-seq); RBNS binding buffer (assumed for nsRBNS): 25 mM Tris pH 7.5, 150 mM KCl, 3 mM MgCl2, 0.01% Triton X-100, 500 ug/ml BSA, 20 U/ml SUPERase-In, 4 C; UNK is unkempt and MSI1 is Musashi-1; names of the RNAs are library labels; protein concentration not given here; high values mean tight binding.
Chain of MSI1 full-length (Q61474 whole entry): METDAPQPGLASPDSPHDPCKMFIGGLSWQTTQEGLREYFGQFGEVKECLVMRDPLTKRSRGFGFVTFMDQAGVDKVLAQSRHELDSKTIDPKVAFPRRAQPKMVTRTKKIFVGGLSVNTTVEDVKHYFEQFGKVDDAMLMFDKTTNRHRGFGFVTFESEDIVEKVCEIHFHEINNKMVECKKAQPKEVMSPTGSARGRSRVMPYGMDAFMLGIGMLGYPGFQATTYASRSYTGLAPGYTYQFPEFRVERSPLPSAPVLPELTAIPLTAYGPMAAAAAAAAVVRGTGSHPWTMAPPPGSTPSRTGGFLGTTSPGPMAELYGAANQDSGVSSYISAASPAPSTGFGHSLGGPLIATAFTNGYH
B1: the binding signal is 0.506 enrichment R.

Regarding B2, the binding signal turned out to be 0.371 enrichment R.

With B3, the binding signal amounted to 0.595 enrichment R.

Consider B4, for which the binding signal is 0.305 enrichment R.

B5 had a binding signal of 0.485 enrichment R.

For B6, the binding signal came out at 16.4 enrichment R.

B7 registered a binding signal of 20.2 enrichment R.

Molecule B8 displayed a binding signal of 5.79 enrichment R.

Turning to B9, the binding signal was 0.711 enrichment R.

B10 returned a binding signal of 0.35 enrichment R.

The molecule B11 showed a binding signal of 1.74 enrichment R.

B12 returned a binding signal of 1.24 enrichment R.

B13 returned a binding signal of 0.413 enrichment R.

The molecule B14 came in with a binding signal of 29.3 enrichment R.

With B15, the binding signal was found to be 1.89 enrichment R.

For the molecule B16, the binding signal was 41.4 enrichment R.

Molecule B17 had a binding signal of 2.75 enrichment R.

Turning to B18, the binding signal was 0.737 enrichment R.

Molecule B19 displayed a binding signal of 0.481 enrichment R.

For B20, the binding signal was 0.811 enrichment R.

The molecule B21 gave a binding signal of 0.341 enrichment R.

With B22, the binding signal was 0.283 enrichment R.

The values are drawn from PMC12136788.
